# Columns and labels:
# Experiment in all cases: DAPPL (digital affinity profiling via proximity ligation, sequencing); 10 mM Tris-HCl pH 7.5, 50 mM NaCl, 1 mM DTT, 4% glycerol, room temperature, 30 min; GST-TFs on glutathione beads, 16-mer random dsDNA library, 0.1% formaldehyde crosslink after washing; high values mean tight binding
# Conditions in all cases: protein: recombinant; tags: N-terminal GST; dsDNA, one strand shown
# ELK1 = target: T1, ELK1 (Homo sapiens, UniProt P19419 1-428)
# T1 sequence: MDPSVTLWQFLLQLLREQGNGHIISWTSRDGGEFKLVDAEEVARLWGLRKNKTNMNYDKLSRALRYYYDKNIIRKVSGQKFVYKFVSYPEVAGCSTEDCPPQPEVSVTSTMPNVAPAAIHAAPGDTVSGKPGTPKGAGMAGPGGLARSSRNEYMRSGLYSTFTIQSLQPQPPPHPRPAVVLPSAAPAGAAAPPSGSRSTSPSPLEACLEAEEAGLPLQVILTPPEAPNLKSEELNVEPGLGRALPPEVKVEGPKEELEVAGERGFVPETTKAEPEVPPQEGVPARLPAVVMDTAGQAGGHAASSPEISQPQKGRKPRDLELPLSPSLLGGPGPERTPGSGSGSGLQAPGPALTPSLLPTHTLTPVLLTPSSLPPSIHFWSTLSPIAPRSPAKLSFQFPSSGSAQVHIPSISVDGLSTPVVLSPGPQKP
# Method in brief: (§1)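 Beads coated with glutathione captured GST-fused human transcription factors that had been expressed in yeast, and the factors were then given DNA barcodes and pooled with a tag-only sample. The pools were incubated with 200 nmole of a random double-stranded 16-mer DNA library in Tris/NaCl/DTT/glycerol buffer for 30 min at room temperature, washed, crosslinked with 0.1% formaldehyde and proximity-ligated with BsaI/T4 ligase at 37 °C for 1 h. PCR amplification and Illumina NextSeq500 sequencing came last. Binding signal is each hexamer's read frequency for a factor divided by its frequency for the tag-only sample.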
# ELF1 = ELF1 (Homo sapiens, UniProt P32519 1-619)
# Method in brief: as §1
# EHF = target: T2, EHF (Homo sapiens, UniProt Q9NZC4 1-300)
# T2 sequence: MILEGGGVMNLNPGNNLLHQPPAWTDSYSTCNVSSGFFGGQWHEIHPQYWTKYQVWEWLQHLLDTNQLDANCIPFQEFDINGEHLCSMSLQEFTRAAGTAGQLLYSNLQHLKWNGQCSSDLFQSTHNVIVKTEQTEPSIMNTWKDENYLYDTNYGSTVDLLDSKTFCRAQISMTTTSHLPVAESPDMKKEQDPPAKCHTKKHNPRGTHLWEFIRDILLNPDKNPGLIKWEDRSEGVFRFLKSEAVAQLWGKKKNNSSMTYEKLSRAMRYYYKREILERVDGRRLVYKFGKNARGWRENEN
# Method in brief: as §1
# SPIB = SPIB (Homo sapiens, UniProt Q01892 1-262)
# Method in brief: as §1
# ELK3 = target: T3, ELK3 (Homo sapiens, UniProt P41970 1-407)
# T3 sequence: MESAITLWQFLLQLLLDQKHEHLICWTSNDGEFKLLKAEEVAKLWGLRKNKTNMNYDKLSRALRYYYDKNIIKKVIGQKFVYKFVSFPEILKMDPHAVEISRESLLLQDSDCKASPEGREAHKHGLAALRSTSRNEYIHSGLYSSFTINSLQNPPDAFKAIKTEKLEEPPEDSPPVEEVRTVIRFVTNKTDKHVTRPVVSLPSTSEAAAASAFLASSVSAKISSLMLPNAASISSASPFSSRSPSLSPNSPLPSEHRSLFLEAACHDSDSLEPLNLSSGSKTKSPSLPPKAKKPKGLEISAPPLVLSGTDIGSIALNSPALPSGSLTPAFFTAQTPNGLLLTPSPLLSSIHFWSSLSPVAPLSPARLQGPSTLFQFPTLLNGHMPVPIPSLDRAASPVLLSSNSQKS
# Method in brief: as §1
# ETV5 = ETV5 (Homo sapiens, UniProt P41161 1-510)
# Method in brief: as §1
# SPIC = target: T4, SPIC (Homo sapiens, UniProt Q8N5J4 1-248)
# T4 sequence: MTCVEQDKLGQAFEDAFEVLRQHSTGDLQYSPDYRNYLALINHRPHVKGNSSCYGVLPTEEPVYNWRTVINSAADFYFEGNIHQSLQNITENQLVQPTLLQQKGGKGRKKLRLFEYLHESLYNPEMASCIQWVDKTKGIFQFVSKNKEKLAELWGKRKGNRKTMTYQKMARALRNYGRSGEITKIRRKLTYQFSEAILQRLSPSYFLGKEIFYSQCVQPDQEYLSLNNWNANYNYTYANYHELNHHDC
# Method in brief: as §1
# ELF4 = ELF4 (Homo sapiens, UniProt Q99607 1-663)
# Method in brief: as §1
# ELK4 = target: T5, ELK4 (Homo sapiens, UniProt P28324-2 1-405)
# T5 sequence: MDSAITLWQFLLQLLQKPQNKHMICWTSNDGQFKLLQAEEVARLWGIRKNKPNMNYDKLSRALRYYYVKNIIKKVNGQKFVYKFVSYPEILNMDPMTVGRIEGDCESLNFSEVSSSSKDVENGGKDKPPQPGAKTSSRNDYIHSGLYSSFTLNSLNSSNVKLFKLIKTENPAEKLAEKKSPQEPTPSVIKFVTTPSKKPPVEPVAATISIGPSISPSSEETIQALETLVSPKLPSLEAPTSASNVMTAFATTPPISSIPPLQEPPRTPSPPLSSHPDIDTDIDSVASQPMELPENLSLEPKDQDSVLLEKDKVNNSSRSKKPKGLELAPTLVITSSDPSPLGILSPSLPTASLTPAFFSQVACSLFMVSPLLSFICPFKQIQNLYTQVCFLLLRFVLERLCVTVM
# Method in brief: as §1
# ELF3 = target: T6, ELF3 (Homo sapiens, UniProt P78545 1-371)
# T6 sequence: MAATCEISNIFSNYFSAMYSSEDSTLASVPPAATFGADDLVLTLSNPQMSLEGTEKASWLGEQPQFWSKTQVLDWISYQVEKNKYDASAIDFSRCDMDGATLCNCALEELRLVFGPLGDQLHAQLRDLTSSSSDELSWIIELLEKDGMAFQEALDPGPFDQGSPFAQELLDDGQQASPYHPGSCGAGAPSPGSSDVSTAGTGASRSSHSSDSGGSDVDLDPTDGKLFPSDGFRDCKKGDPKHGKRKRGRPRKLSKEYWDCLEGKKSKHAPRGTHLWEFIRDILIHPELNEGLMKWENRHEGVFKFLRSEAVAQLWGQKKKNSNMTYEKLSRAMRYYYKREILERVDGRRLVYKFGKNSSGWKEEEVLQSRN
# Method in brief: as §1
# ETV1 = ETV1 (Homo sapiens, UniProt P50549 1-477)
# Method in brief: as §1
# ERF = target: T7, ERF (Homo sapiens, UniProt P50548 1-548)
# T7 sequence: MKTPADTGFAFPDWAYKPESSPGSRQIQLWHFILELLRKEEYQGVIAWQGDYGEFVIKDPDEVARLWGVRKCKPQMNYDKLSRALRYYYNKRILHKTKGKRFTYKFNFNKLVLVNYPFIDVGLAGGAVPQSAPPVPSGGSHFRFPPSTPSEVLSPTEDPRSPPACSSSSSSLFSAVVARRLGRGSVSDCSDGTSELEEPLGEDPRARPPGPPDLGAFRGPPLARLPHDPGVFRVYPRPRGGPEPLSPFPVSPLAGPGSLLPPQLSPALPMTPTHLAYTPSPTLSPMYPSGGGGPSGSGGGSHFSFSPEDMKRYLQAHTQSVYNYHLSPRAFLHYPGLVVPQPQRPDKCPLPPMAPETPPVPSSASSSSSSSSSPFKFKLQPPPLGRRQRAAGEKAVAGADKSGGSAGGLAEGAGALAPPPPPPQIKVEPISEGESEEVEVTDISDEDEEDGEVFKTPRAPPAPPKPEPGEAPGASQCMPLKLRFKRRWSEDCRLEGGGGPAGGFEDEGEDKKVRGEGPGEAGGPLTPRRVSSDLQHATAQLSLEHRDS
# Method in brief: as §1
# ETV3L = target: T8, ETV3L (Homo sapiens, UniProt Q6ZN32 1-361)
# T8 sequence: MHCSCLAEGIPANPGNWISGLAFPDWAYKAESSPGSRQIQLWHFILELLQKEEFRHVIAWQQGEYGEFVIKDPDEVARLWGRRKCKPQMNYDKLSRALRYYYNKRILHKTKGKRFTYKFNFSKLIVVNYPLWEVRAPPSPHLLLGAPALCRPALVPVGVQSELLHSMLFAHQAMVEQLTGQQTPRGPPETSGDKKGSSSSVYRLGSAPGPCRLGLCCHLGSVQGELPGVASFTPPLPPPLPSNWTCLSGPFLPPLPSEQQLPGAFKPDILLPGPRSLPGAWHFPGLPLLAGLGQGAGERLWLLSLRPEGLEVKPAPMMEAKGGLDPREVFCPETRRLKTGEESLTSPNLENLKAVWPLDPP
# Method in brief: as §1
# ETS2 = target: T9, ETS2 (Homo sapiens, UniProt P15036 1-469)
# T9 sequence: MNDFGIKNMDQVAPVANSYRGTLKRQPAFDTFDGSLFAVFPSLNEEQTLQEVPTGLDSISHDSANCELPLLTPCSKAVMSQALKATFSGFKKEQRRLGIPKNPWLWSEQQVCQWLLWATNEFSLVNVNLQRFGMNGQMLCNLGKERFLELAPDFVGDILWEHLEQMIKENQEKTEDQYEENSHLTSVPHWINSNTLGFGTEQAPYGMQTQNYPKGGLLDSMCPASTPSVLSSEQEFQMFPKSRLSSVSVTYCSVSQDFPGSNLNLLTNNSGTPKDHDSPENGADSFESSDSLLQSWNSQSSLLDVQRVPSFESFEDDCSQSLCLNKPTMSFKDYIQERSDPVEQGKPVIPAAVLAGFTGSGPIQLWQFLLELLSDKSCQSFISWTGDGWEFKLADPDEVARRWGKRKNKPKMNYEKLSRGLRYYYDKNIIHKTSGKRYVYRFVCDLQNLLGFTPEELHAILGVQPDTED
# Method in brief: as §1
# SPDEF = target: T10, SPDEF (Homo sapiens, UniProt O95238 1-335)
# T10 sequence: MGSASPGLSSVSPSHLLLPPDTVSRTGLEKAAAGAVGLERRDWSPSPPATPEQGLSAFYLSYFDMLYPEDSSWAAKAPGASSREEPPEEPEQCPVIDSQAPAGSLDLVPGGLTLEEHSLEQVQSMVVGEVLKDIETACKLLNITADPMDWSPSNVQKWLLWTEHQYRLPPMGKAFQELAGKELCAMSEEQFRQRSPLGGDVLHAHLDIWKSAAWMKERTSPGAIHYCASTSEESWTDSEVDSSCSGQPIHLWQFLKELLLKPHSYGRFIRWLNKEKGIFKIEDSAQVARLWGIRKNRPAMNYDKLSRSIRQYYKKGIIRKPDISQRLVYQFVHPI
# Method in brief: as §1
# ETV7 = target: T11, ETV7 (Homo sapiens, UniProt Q9Y603 1-341)
# T11 sequence: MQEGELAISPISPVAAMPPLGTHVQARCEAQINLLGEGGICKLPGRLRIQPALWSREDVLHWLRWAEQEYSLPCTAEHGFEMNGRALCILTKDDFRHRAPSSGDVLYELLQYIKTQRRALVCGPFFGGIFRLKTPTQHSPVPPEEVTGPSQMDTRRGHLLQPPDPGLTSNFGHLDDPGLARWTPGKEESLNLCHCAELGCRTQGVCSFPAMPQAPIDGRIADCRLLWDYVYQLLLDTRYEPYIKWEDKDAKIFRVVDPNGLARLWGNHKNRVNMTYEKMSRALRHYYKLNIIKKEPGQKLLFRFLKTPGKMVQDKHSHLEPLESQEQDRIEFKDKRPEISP
# Method in brief: as §1
# ETV6 = ETV6 (Homo sapiens, UniProt P41212 1-452)
# Method in brief: as §1
# Chain of ELF4 (Q99607 whole entry): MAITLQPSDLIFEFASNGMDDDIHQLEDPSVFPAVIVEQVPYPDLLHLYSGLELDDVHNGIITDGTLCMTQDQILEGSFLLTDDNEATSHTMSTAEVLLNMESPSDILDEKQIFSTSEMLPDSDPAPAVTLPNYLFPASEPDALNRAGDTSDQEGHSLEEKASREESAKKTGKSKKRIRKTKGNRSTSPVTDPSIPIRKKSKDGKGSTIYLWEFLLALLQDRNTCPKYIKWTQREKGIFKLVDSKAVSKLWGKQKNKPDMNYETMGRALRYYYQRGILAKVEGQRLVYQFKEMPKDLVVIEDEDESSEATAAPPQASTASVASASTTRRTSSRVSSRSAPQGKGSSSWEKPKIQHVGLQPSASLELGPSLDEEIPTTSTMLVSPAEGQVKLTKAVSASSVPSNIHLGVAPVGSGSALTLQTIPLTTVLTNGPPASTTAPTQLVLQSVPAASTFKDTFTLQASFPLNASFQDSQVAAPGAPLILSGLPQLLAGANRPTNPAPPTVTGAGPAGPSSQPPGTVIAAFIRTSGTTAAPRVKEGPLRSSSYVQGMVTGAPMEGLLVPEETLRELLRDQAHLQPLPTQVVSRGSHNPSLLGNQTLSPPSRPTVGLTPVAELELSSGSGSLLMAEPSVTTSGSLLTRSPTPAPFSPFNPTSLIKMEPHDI
# Chain of ETV6 (P41212 whole entry): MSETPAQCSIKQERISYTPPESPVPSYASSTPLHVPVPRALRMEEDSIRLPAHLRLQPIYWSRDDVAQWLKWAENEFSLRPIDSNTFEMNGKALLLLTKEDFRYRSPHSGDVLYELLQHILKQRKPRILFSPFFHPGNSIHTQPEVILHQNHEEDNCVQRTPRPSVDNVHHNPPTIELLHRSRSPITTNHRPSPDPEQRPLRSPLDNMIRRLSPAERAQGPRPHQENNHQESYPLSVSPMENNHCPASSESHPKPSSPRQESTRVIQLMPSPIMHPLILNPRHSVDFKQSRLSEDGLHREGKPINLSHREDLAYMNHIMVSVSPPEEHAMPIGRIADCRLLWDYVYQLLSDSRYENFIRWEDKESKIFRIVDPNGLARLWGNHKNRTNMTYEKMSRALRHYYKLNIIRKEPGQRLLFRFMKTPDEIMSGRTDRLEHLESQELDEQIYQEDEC
# Chain of ELF1 (P32519 whole entry): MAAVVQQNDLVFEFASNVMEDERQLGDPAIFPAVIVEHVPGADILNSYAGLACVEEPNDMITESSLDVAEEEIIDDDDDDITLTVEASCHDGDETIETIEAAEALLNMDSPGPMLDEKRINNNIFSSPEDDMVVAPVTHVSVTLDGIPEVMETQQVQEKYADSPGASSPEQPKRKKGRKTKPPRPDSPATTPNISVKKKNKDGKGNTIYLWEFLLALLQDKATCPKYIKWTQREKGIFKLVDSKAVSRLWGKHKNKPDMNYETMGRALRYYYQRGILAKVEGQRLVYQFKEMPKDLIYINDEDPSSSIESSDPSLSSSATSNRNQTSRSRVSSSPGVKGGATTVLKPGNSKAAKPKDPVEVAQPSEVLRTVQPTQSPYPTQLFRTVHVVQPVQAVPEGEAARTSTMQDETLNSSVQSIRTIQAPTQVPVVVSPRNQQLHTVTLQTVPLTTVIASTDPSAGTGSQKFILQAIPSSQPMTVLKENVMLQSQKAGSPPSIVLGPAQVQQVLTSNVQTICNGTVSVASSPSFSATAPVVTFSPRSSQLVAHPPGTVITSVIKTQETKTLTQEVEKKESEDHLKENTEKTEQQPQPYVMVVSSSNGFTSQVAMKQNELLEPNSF
# Chain of ETV1 (P50549 whole entry): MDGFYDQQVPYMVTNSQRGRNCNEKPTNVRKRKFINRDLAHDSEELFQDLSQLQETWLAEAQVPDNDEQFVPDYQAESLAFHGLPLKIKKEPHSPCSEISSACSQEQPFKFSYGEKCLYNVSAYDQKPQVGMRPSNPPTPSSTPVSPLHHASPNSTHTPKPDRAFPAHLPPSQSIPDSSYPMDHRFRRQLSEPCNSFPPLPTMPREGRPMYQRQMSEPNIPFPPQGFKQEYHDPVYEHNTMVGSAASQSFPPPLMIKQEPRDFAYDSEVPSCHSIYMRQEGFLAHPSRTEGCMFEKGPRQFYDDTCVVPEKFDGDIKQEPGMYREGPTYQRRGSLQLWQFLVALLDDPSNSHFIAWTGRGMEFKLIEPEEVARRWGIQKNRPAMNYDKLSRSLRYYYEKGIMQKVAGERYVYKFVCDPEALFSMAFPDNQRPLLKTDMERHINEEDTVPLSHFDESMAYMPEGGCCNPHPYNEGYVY
# Chain of SPIB (Q01892 whole entry): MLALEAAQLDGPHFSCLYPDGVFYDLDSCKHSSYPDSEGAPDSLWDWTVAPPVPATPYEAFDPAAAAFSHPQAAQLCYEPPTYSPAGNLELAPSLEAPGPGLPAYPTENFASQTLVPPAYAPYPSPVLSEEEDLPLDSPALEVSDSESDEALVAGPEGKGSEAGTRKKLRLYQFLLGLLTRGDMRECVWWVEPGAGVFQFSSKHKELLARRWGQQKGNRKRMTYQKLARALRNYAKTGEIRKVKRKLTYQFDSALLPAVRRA
# Chain of ETV5 (P41161 whole entry): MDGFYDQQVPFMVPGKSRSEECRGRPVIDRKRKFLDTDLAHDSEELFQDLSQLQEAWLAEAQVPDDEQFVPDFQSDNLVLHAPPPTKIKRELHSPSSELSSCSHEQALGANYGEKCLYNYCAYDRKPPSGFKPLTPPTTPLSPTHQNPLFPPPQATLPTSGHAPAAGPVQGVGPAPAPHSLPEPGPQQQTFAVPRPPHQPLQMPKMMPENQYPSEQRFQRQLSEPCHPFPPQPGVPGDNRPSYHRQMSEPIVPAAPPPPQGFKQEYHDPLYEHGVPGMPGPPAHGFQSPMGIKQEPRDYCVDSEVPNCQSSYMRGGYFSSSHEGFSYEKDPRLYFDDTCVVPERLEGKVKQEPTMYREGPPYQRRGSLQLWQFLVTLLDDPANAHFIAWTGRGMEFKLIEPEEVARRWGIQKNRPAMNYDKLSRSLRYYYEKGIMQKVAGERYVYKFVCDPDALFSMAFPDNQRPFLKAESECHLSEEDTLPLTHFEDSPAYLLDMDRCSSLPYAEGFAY
sequence,measurement,setting,value
GTCTAT,binding signal,ELK1,"1.04 fold enrichment (6-mer frequency, TF over GST control)"
same,binding signal,ELF1,"1.08 fold enrichment (6-mer frequency, TF over GST control)"
same,binding signal,EHF,"1.1 fold enrichment (6-mer frequency, TF over GST control)"
same,binding signal,SPIB,"1.01 fold enrichment (6-mer frequency, TF over GST control)"
same,binding signal,ELK3,"1.04 fold enrichment (6-mer frequency, TF over GST control)"
same,binding signal,ETV5,"1.07 fold enrichment (6-mer frequency, TF over GST control)"
same,binding signal,SPIC,"1.18 fold enrichment (6-mer frequency, TF over GST control)"
same,binding signal,ELF4,"1.11 fold enrichment (6-mer frequency, TF over GST control)"
same,binding signal,ELK4,"1 fold enrichment (6-mer frequency, TF over GST control)"
same,binding signal,ELF3,"1.12 fold enrichment (6-mer frequency, TF over GST control)"
same,binding signal,ETV1,"1.04 fold enrichment (6-mer frequency, TF over GST control)"
same,binding signal,ERF,"1.14 fold enrichment (6-mer frequency, TF over GST control)"
same,binding signal,ETV3L,"1.05 fold enrichment (6-mer frequency, TF over GST control)"
same,binding signal,ETS2,"1.01 fold enrichment (6-mer frequency, TF over GST control)"
same,binding signal,SPDEF,"1.08 fold enrichment (6-mer frequency, TF over GST control)"
same,binding signal,ETV7,"1.07 fold enrichment (6-mer frequency, TF over GST control)"
same,binding signal,ETV6,"1.03 fold enrichment (6-mer frequency, TF over GST control)"
